Measurements as given in the supplement of paper PMC10849652.
The full data set covers some 7,900 targets. This sample favours those with a hit. About 0.6% of all pairs of compound and target were hits.

Tests used:
Assay in all cases: log2 fold change, soluble protein after heating vs DMSO (PISA); higher = thermal stabilisation; K562 cells, 10 uM, 30 min; active = over 0.2 and 3.5 SD of the protein, either way, in both replicates (recomputed)
[1] = compound: CC1=C(C=C(C=C1)NC(=O)C2=CC(=CC=C2)C(C)(C)C#N)NC3=CC4=C(C=C3)N=CN(C4=O)C
Outline: (§1)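 K562 cells at 2×10^6 cells/mL were exposed to 10 μM compound for 30 min, then aliquots were heated for 3 min across 48°C-58°C, pooled, and extracted in PBS containing 0.5% NP-40 at 4°C. The supernatant after 21,000xg for 90 min was taken as soluble protein and measured by TMTpro 16plex LC-MS/MS with channel sums equalised. Thermal stability is reported relative to control samples, with values from duplicates. Fold changes are given on a log2 scale.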

[2] = compound: CC1=C(C=C(C=C1)NC(=O)C2=CC(=CC=C2)N(C)C)NC(=O)C3=CC=C(C=C3)O
Outline: as §1

[3] = compound: CC1=CC=C(C=C1)SC2=C3C=C(SC3=CN=C2)C(=O)N
Outline: as §1

[4] = compound: CC1=NC(=CC=C1)C2=C(N=C(N2)C(C)(C)C)C3=CC4=NC=CN=C4C=C3
Outline: as §1

Nexturastat A = compound: CCCCN(Cc1ccc(C(=O)NO)cc1)C(=O)Nc1ccccc1 [Nexturastat A]
Outline: as §1

vemurafenib = compound: CCCS(=O)(=O)Nc1ccc(F)c(C(=O)c2c[nH]c3ncc(-c4ccc(Cl)cc4)cc23)c1F [vemurafenib]
Outline: as §1

[5] = compound: CCCS(=O)(=O)Nc1ccc(F)c(C(=O)c2c[nH]c3ncc(Cl)cc23)c1F
Outline: as §1

[6] = compound: CCCc1cc(C)[nH]c(=O)c1CNC(=O)c1cc(-c2ccnc(N3CCN(C)CC3)c2)cc2c1cnn2C(C)C
Outline: as §1

givinostat = compound: CCN(CC)Cc1ccc2cc(COC(=O)Nc3ccc(C(=O)NO)cc3)ccc2c1 [givinostat]
Outline: as §1

barasertib = compound: CCN(CCCOc1ccc2c(Nc3cc(CC(=O)Nc4cccc(F)c4)[nH]n3)ncnc2c1)CCOP(=O)(O)O [barasertib]
Outline: as §1

[7] = compound: CC[C@@H]1C(=O)N(C)c2cnc(Nc3ccc(C(=O)NC4CCN(C)CC4)cc3OC)nc2N1C1CCCC1
Outline: as §1

volasertib = compound: CC[C@@H]1C(=O)N(C)c2cnc(Nc3ccc(C(=O)N[C@H]4CC[C@H](N5CCN(CC6CC6)CC5)CC4)cc3OC)nc2N1C(C)C [volasertib]
Outline: as §1

[8] = compound: CC[C@H](C)N1C=C(C2=C(C=C(C=C21)C3=CN=C(C=C3)N4CCNCC4)C(=O)NCC5=C(C=C(NC5=O)C)C)C
Outline: as §1

epoxomicin = compound: CC[C@H](C)[C@@H](C(=O)N[C@@H]([C@@H](C)O)C(=O)N[C@@H](CC(C)C)C(=O)[C@]1(CO1)C)NC(=O)[C@H]([C@@H](C)CC)N(C)C(=O)C [epoxomicin]
Outline: as §1

[9] = compound: CCn1c(C(=O)N(C2CC2)C2CC2)cc2c3c(ncn3C)c(Nc3cc(C)n(C)n3)nc21
Outline: as §1

[10] = compound: CCn1cc(-c2ccnc3[nH]c(-c4cccc(CN(C)C)c4)cc23)c(-c2ccc(NC(=O)N(C)C)cc2)n1
Outline: as §1

[11] = compound: CN(C)CC(=O)Nc1ccc2[nH]c(=O)c3ccccc3c2c1
Outline: as §1

rosiglitazone = compound: CN(CCOC1=CC=C(C=C1)C[C@H]2C(=O)NC(=O)S2)C3=CC=CC=N3 (racemic) [rosiglitazone]
Outline: as §1

[12] = compound: CN1C2=C(C3=C1C(=O)N(N=C3)CC4=CC(=CC=C4)N)SC(=C2)S(=O)C
Outline: as §1

[13] = compound: CN1CCC(CNc2ccc3ncc(-c4cccc(OC(F)(F)F)c4)n3n2)CC1
Outline: as §1

Measured: log2 fold change

TFRC (UniProt P02786)
Chain of UniProt P02786 (P02786 whole entry, looked up): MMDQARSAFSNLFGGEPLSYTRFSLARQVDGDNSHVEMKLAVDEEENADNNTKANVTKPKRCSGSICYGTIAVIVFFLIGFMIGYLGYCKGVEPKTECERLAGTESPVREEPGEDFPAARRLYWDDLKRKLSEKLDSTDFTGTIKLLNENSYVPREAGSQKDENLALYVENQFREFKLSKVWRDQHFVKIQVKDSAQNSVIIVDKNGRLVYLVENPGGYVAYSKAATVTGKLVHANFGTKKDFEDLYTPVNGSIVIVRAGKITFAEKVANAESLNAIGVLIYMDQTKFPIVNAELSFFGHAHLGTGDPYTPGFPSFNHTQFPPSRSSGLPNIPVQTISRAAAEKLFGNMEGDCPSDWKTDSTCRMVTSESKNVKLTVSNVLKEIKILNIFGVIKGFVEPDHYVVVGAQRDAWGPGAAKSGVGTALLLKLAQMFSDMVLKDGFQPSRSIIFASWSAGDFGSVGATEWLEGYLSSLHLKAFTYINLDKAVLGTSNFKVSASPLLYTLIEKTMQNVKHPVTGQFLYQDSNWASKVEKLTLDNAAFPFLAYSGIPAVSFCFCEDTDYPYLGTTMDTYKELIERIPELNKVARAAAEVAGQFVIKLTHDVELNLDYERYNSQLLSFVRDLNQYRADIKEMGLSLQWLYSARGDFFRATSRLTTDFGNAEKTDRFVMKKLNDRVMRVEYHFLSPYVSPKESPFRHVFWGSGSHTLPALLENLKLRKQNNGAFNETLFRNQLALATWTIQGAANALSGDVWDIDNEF
active: [7] -0.589 | volasertib -0.417 | [13] -0.289
inactive: [1] -0.008 | [2] 0.023 | [3] 0.02 | [4] 0.026 | Nexturastat A -0.067 | vemurafenib -0.002 | [5] -0.007 | [6] -0.026 | givinostat 0.004 | barasertib -0.015 | [8] -0.035 | epoxomicin -0.009 | [9] 0.051 | [10] -0.005 | [11] 0.004 | rosiglitazone -0.007 | [12] -0.033

SLC39A11 (UniProt Q8N1S5)
Chain of UniProt Q8N1S5 (Q8N1S5 whole entry, looked up): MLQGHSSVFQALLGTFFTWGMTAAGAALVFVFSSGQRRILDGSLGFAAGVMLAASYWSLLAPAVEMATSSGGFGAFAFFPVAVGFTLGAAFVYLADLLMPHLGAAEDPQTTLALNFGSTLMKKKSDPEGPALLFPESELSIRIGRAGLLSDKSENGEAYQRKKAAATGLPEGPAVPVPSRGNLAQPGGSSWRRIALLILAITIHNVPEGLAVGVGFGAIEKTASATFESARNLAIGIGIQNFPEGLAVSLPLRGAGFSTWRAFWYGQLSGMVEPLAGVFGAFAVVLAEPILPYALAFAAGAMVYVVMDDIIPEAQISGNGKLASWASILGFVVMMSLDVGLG
inactive: [1] 0.046 | [2] 0.372 | [3] -0.057 | [4] 0.045 | vemurafenib 0.055 | [5] -0.026 | [6] -0.009 | givinostat 0.074 | barasertib -0.002 | [7] 0.102 | volasertib 0.071 | [8] 0.007 | [9] 0 | [10] -0.136 | [11] -0.062 | rosiglitazone -0.007 | [12] -0.021 | [13] 0.15

TACC2 (UniProt O95359)
inactive: [1] -0.015 | [2] -0.058 | [3] 0.16 | vemurafenib 0.032 | [5] -0.054 | [6] -0.085 | barasertib 0.012 | [7] -0.013 | volasertib -0.048 | [8] 0.014 | [9] 0.012 | [10] 0.041 | [11] -0.069 | rosiglitazone 0.039 | [12] 0 | [13] -0.044
active: givinostat -0.284

SMPD4 isoform 2 (UniProt Q9NXE4)
Chain of UniProt Q9NXE4 (Q9NXE4 whole entry, looked up): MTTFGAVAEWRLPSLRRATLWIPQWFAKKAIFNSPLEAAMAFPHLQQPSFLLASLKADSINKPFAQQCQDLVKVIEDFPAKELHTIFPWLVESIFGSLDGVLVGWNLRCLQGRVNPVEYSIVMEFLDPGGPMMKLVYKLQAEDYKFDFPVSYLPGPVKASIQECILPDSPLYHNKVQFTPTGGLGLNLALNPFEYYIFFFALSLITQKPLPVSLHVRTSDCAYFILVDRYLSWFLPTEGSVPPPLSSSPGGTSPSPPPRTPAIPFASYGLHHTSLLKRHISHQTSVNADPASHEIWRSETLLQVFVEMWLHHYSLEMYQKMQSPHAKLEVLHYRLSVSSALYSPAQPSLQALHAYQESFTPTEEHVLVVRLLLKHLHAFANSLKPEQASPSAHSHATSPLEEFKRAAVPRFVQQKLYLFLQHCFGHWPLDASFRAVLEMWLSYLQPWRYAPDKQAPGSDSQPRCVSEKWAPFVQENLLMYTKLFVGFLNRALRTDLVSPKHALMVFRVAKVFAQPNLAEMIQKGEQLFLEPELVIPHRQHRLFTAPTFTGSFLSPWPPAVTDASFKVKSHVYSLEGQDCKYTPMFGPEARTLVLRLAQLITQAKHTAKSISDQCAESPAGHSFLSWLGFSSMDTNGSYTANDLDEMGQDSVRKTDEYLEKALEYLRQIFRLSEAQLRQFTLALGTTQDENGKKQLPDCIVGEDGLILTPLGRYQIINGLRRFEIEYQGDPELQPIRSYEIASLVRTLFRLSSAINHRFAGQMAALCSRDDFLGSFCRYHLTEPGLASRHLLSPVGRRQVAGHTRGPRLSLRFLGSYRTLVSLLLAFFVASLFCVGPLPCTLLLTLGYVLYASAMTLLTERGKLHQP
inactive: [3] 0.162 | [4] -0.023 | vemurafenib -0.301 | [5] 0.099 | [6] -0.035 | barasertib 0.034 | volasertib -0.234 | [10] -0.236 | [11] -0.044 | rosiglitazone -0.047 | [12] 0.056 | [13] -0.441

SYK (UniProt P43405)
inactive: [2] 0.015 | [3] -0.025 | [4] -0.386 | vemurafenib -0.097 | [5] -0.058 | givinostat 0.307 | barasertib -0.094 | volasertib 0.196 | epoxomicin 0.022 | [9] -0.021 | [11] -0.085 | rosiglitazone -0.006 | [12] -0.052
active: Nexturastat A 0.901

TM7SF2 (UniProt O76062)
inactive: [1] 0.051 | [2] 0.015 | [3] -0.045 | vemurafenib 0.252 | [5] 0.123 | givinostat 0.18 | [8] -0.022 | [9] -0.111 | [11] -0.435 | [12] 0.031
active: volasertib 0.907

SRSF6 (UniProt Q13247)
inactive: [1] -0.012 | [3] -0.16 | [4] 0.126 | Nexturastat A 0.248 | vemurafenib -0.024 | [5] -0.058 | [6] 0.104 | givinostat 0.019 | barasertib -0.059 | [7] 0.011 | volasertib 0.174 | [8] 0.116 | epoxomicin -0.181 | [9] -0.004 | [10] 0.028 | [11] -0.08 | rosiglitazone -0.043 | [12] 0.207 | [13] 0.315

TBC1D2 (UniProt Q9BYX2)
inactive: [6] 0.11 | [7] -0.055 | epoxomicin -0.238 | [10] 0.087 | [13] -0.019
active: Nexturastat A 0.618

TCOF1 isoform 6 (UniProt Q13428)
Chain of UniProt Q13428 (Q13428 whole entry, looked up): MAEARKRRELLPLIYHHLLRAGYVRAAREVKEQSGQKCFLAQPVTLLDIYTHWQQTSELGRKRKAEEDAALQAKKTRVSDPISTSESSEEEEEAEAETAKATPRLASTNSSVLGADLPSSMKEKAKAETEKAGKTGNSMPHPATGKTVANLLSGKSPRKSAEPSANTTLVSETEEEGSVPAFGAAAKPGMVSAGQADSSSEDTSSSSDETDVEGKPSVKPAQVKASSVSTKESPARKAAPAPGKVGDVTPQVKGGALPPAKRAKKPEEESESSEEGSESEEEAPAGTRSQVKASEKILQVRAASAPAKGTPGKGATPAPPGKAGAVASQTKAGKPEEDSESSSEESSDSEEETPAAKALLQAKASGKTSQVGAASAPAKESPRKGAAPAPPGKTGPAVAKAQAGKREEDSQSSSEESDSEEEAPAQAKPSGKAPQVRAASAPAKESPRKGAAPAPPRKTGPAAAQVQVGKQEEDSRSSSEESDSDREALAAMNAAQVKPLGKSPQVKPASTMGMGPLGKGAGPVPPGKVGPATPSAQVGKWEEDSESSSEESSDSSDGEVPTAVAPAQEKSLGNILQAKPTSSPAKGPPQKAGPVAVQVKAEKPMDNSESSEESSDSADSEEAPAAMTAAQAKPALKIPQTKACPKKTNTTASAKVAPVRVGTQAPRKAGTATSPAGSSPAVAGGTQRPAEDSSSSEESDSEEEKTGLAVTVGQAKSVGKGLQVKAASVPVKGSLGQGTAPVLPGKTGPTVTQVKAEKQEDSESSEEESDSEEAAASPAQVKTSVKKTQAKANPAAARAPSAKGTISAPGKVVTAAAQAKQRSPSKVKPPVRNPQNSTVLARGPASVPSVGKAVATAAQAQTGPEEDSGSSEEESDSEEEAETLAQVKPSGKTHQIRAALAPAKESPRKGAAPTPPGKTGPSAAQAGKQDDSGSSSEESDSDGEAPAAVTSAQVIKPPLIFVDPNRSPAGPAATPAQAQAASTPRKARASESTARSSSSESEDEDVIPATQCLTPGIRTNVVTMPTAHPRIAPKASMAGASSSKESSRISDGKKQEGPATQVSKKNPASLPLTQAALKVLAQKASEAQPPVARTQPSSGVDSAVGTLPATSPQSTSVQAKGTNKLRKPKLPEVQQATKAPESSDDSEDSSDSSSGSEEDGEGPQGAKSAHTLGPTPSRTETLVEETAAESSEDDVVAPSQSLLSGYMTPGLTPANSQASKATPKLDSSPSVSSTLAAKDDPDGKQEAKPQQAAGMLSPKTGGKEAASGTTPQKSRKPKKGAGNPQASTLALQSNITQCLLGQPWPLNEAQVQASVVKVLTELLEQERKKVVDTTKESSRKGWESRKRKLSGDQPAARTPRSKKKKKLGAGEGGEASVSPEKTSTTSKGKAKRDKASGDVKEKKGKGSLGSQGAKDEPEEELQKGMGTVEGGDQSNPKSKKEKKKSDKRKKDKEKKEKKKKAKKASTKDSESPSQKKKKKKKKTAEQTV
inactive: [1] 0.148 | [2] -0.078 | [4] -0.105 | vemurafenib 0.146 | [6] 0.545 | givinostat -0.024 | barasertib 0.008 | [7] 0.04 | [8] -0.132 | [9] -0.039 | [11] -0.219 | rosiglitazone -0.173

STK17B (UniProt O94768)
Chain of UniProt O94768 (O94768 whole entry, looked up): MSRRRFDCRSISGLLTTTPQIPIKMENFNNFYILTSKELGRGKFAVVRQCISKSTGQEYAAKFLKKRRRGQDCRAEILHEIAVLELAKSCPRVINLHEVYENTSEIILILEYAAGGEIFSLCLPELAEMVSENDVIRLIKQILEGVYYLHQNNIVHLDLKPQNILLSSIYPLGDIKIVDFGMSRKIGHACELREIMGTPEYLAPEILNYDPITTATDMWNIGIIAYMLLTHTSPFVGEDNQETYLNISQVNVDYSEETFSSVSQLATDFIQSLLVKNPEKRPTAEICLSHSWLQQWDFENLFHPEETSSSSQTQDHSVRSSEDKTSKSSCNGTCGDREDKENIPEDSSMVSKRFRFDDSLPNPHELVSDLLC
inactive: [4] 0.031 | givinostat 0.16 | barasertib 0.29 | [9] -0.099 | rosiglitazone 0.07

TAF6L (UniProt Q9Y6J9)
Chain of UniProt Q9Y6J9 (Q9Y6J9 whole entry, looked up): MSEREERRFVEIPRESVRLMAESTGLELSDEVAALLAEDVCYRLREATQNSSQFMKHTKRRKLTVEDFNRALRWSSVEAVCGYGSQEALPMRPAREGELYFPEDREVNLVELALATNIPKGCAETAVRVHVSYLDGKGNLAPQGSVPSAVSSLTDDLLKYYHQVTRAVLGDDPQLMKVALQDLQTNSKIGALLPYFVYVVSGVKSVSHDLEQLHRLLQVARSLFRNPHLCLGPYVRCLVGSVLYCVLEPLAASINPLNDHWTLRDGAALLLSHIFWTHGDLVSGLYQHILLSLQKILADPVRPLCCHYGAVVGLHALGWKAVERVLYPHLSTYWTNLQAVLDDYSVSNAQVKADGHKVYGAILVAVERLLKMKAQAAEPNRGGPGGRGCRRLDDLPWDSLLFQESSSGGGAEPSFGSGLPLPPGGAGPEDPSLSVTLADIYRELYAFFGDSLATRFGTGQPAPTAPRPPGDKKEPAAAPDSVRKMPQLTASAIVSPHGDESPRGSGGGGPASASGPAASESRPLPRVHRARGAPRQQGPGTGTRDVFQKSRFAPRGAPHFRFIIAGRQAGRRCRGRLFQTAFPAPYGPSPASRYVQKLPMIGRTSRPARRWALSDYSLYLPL
inactive: [1] -0.042 | [2] 0.114 | [3] -0.055 | [5] -0.059 | [6] 0.091 | givinostat 0.075 | [8] 0.118 | [9] -0.179 | [10] -0.04 | [12] 0.081 | [13] -0.126
active: volasertib -0.537

SLC8B1 (UniProt Q6J4K2)
inactive: [2] 0.038 | [3] -0.28 | [4] -0.022 | vemurafenib -0.075 | [5] -0.021 | givinostat 0.069 | barasertib -0.167 | volasertib 0.156 | [9] 0.09 | [10] 0.091 | [11] -0.005 | rosiglitazone 0.058 | [12] 0.086 | [13] -0.509

SLC9A6 isoform 3 (UniProt Q92581)
inactive: [3] -0.152 | [5] -0.152 | givinostat -0.021 | barasertib 0.109 | [7] -0.041 | volasertib -0.045 | [9] 0.045 | rosiglitazone -0.091 | [12] 0.008

SPIRE1 (UniProt Q08AE8)
inactive: [2] 0.013 | [4] -0.025 | Nexturastat A 0.31 | vemurafenib -0.011 | [6] -0.062 | givinostat 0.185 | barasertib -0.014 | [7] 0.125 | [8] -0.181 | epoxomicin -0.238 | [9] -0.069 | [10] -0.116 | [11] -0.056 | rosiglitazone -0.002 | [13] -0.026

TC2N (UniProt Q8N9U0)
Chain of UniProt Q8N9U0 (Q8N9U0 whole entry, looked up): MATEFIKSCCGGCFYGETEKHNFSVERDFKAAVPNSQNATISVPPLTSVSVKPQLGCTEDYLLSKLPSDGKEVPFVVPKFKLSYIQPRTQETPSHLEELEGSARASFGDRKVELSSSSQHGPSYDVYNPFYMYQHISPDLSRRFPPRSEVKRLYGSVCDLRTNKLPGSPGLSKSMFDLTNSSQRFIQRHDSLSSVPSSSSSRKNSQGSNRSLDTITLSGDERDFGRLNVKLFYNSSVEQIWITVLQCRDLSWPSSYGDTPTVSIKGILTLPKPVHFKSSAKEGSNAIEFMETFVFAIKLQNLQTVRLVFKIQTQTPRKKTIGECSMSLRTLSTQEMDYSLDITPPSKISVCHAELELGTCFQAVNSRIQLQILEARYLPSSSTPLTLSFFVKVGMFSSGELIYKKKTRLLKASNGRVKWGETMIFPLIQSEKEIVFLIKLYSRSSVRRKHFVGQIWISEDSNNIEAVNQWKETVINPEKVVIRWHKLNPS
inactive: [2] 0.077 | vemurafenib 0.063 | [6] -0.098 | [8] 0.029 | [11] -0.194 | [12] 0.073

SLC46A1 (UniProt Q96NT5)
inactive: vemurafenib 0.056 | givinostat 0.011 | [7] 0.156 | [9] -0.072 | [10] -0.072 | [11] -0.041 | [13] 0.087

SYNE1 (UniProt Q8NF91)
inactive: [1] -0.126 | [2] -0.051 | [4] -0.17 | vemurafenib -0.045 | [6] -0.044 | givinostat 0.199 | barasertib 0.047 | [7] -0.01 | [8] -0.048 | epoxomicin 0.047 | [9] -0.142 | [10] -0.113 | [11] 0.042 | rosiglitazone 0.031 | [12] 0.051 | [13] -0.208
active: Nexturastat A 0.612

TDP1 (UniProt Q9NUW8)
inactive: givinostat 0.112 | [9] -0.11

SLC44A2 isoform 2 (UniProt Q8IWA5)
inactive: [1] 0.084 | [2] -0.033 | [4] -0.024 | Nexturastat A 0.05 | vemurafenib 0.038 | [6] -0.029 | givinostat -0.027 | barasertib -0.012 | [7] 0.2 | [8] 0 | epoxomicin 0.053 | [9] 0.014 | [10] -0.105 | [11] -0.048 | rosiglitazone -0.016 | [12] -0.154 | [13] 0.259
